Screening data deposited in PubChem BioAssay by National Center for Advancing Translational Sciences (NCATS).
Hits are enriched below; roughly 6.7% of the tested compounds scored in any of these assays.
SW480 rereplic: inducers of DNA re-replication in SW480 colon cancer cells; SW480 DNA re-replication, Hoechst DNA content imaging, 48 h; Potency, µM (top dose mostly 46.1 µM), for inactives: at the top dose re-replication activation, actives largely listed as activators; actives 1.8% (n = 340,000); AID 624297; also: % of control where 0% means no effect; nearly all actives have a fitted effect of over 55% in size
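SW480 cells exposed to compounds for 48 hr at 37 C, 5% CO2, then Hoechst-stained 40 min. Nuclear DNA content imaged by fluorescence scanning (405 nm excitation, 500-530 nm emission); re-replication scored as increased high-intensity nuclei.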
PINK1 modulator: changes PINK1 expression; PINK1 immunofluorescence, high-content cytometry, 24 h; Potency, µM (doses to about 76.6 µM), for inactives: at the top dose activation (PINK1 increase), most hits filed as activators; actives 0.2% (n = 410,000); AID 624263; active = well fitted activation curve with a large enough effect; inconclusive = small, poorly fitted or top-dose-only effect; cell line not stated here; also: % of control where 0% means no effect; nearly all actives have a fitted effect of over 65% in size
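PINK1 protein level read as immunofluorescence by microplate cytometer in a fixed, stained stable cell line after 24 h exposure to five compound concentrations, with CCCP as control.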
KB-V1 MDR tox: KB-V1 MDR subline cytotoxicity; KB-V1 MDR cells viability, CellTiter-Glo, 72 h; Potency, µM (top dose mostly 46.1 µM), most hits filed as cytotoxic; actives 3.4% (n = 400,000); AID 1347076; also: % is scaled to controls: 0 for no effect and ±100 for the full control effect; nearly all actives have a fitted effect of over 60% in size
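KB-V1 cells (P-gp-expressing MDR subline of KB-3-1) in phenol-red-free DMEM with 10% FBS were exposed to library compounds over a concentration series for 72 h at 37 degrees C. Viability read by CellTiter-Glo luminescence; concentration-effect curves fitted after normalization.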
MCF10A rereplic: inducers of DNA re-replication in MCF 10A breast cells; MCF 10A DNA re-replication, Hoechst nuclear intensity, 48 h; Potency, µM (doses to about 46.1 µM), without a hit: at the top dose activity, positive = re-replication, usual class: activators; actives 2.9% (n = 350,000); also: % of control where 0% means no effect; nearly all actives have a fitted effect of over 50% in size
KB-3-1 cytotox: kills parental KB-3-1 adenocarcinoma cells | KB-3-1 viability, CellTiter-Glo ATP luminescence, 72 h | Potency, µM (doses to about 46.1 µM), hits mostly cytotoxic | actives 1.4% (n = 400,000); also: % is scaled to controls: 0 for no effect and ±100 for the full control effect; nearly all actives have a fitted effect of over 60% in size
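Luminescent ATP read-out (CellTiter-Glo) measures survival of drug-naive KB-3-1 cells after 72 h compound exposure at 37 °C. Titration series was screened from lowest to highest concentration, with DMSO vehicle plates as background controls.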
The depositor's hits bear a star; i = inactive; ? = inconclusive; nt = no result given; ! = not confirmed by another sample; [ ] = another dose, or the depositor's remark. Unless noted, calls follow the shape of the dose curve; as a rule, active = well fitted curve in the direction sought with a large enough effect; inconclusive = small, poorly fitted or top-dose-only effect, or another doubt; inactive = no such curve, though single readings can be large; an effect the other way counts as inactive or inconclusive. Potency is read from the fitted curve at half-maximal effect.

SMILES	SW480 rereplic	PINK1 modulator	KB-V1 MDR tox	MCF10A rereplic	KB-3-1 cytotox
CCOC(=O)C1(Cc2cccc(OC)c2)CCN(Cc2cccc(OC)c2O)CC1	20%	4%	5.2µM*	?	?
COc1ccccc1CNc1cc(-c2ccccc2C)ncn1	nt	0%	nt	nt	nt
COc1ccc(Cl)cc1NS(=O)(=O)c1ccc(OC)c(OC)c1	-6%	-2%	16µM*	1%	i
CC(=O)c1c(C)oc2ccc(N(C(C)=O)S(=O)(=O)c3ccc(Br)cc3)cc12	-5%	5%	?	?	i
CNc1nc(C)c(C(=O)OCc2ccccc2)s1	1%	-2%	21µM*	?	i
Cc1c(C)n(Cc2ccc(F)cc2)c2ccc(C(=O)NCCN3CCOCC3)cc12	-10%	2%	i	-7%	i
NCC(c1ccccc1)c1c[nH]c2ccccc12 (configuration not stated)	18%	0%	i	1%	i
Cn1cc(CN2CCCC(C(=O)c3cc(F)ccc3F)C2)c2ccccc21 (configuration not stated)	0%	10%	i	-23%	i
CC1=C(C(=O)Nc2cccnc2)C(c2ccccc2)n2nc(SCc3ccccc3Cl)nc2N1 (configuration not stated)	nt	2%	?	nt	i
COc1cccc(C#CC2=CC(=O)CC(C)(C)C2)c1	nt	7%	?	nt	?
CCOC(=O)c1cn2nc(-c3ccc(OC)cc3)cc2nc1C1CCN(C(=O)OC(C)(C)C)CC1	21%	1%	6.5µM*	?	i
c1ccc(OCCNc2ccn3nc(-c4ccc(OCCN5CCOCC5)cc4)cc3n2)cc1	nt	8%	?	nt	?
O=C(Nc1nc(-c2ccccc2)cs1)c1cccc([N+](=O)[O-])c1	-2%	7%[38.3 µM]	23µM*	?	i
O=C(Nc1nc2c(s1)CCCC2)c1cccnc1	-11%	-5%[38.3 µM]	?	-6%	i
CCC(C)N(C(=O)c1csnn1)C(C(=O)NCc1ccc(F)cc1)c1ccco1 (configuration not stated)	-5%	55%[38.3 µM]	16µM*	5%	i
COC(=O)c1ccc(C(C(=O)NC2CCCCC2)N(Cc2ccc(F)cc2)C(=O)Cc2cccs2)cc1 (configuration not stated)	3%	10%	3.7µM*	6%	i
O=C(c1ccc(S(=O)(=O)c2ccccc2Cl)c([N+](=O)[O-])c1)N1CCN(Cc2ccccc2)CC1	21µM*	0%	2.3µM*	?	?
CCCCCOc1ccc(CSC(=N)N)cc1[N+](=O)[O-]	?	-4%	18µM*	?	?
CCOc1ccc(C(=O)Nc2nnc(C3=COCCO3)o2)cc1	1%	-2%	?	11%	0.0012µM*
COCCCNCCOCCOc1ccc(Cl)cc1C(C)(C)C	?	-4%	18µM*	18µM*	i
O=C(NCCc1ccccn1)c1cc(-c2ccc(Cl)c(Cl)c2Cl)nc2ccccc12	-2%	4%	5.8µM*	8%	?
CCCN(Cc1cc2cc(C)ccc2[nH]c1=O)C(=O)c1cccc(Cl)c1	nt	-1%	i	nt	?
Cc1ccc(CN(C)C(=O)c2cccc(S(=O)(=O)N3CCN(c4ccccc4)CC3)c2)cc1	9%	1%	18µM*	-1%	?
Cc1ccc(CSc2nnc(SCC(=O)N/N=C/c3c(C)nn(-c4ccccc4)c3C)s2)cc1	4%	0%	i	-1%	i
Cn1c(=O)c2c(nc(NCc3ccc4c(c3)OCO4)n2Cc2ccccc2Cl)n(C)c1=O	-3%	9%	i	0%	i
SMILES	SW480 rereplic	PINK1 modulator	KB-V1 MDR tox	MCF10A rereplic	KB-3-1 cytotox
O=C(NCCO)c1cc2c(s1)CCC2	?	0%	i	0.25µM*	i
CSc1ncccc1C(=O)Nc1ccc2c(c1)OCCO2	0%	1%	i	0%	i
O=C(OC1Cc2c(O)cc(O)cc2OC1c1cc(O)c(O)c(O)c1)c1cc(O)c(O)c(O)c1 (configuration not stated)	nt	-2%	nt	nt	nt
COCc1c(C(=O)N2CCN(C3CCCC3)CC2)cnn1-c1nccc(-c2cccs2)n1	nt	0%	nt	nt	nt
CCOc1ccc(CCNC(=O)CN2C(=O)COc3ccc(S(=O)(=O)N4CCCCCC4)cc32)cc1	nt	1%	9.2µM*	nt	i
CC(C(=O)Nc1ccc2c(c1)OCO2)N(C)CC(=O)Nc1ccccc1Cl (configuration not stated)	-58%	-1%	i	-5%	i
CCOC(=O)C1=CC[C@]2(C)c3c(c4ccccc4n3C)C(=O)C1N2C	-4%	2%	i	-11%	i
Cc1nc(-c2ccccc2)sc1-c1n[nH]c(=S)n1C	23µM*	2%	?	15%	i
C[C@@H](CSc1ccccc1)CN1CC[C@H](C(C)(C)C)CCC1=O	-6%	5%	18µM*!	?	?
CN(Cc1ccccc1)C(=O)[C@@H]1CCCN1C(=O)[C@@H]1CCCN1C(=O)c1cccs1	nt	1%	i	nt	i
COc1cccc(Cn2c(NCc3cccnc3)nc3c2c(=O)n(C)c(=O)n3C)c1	-2%	-3%	i	2%	3.7µM*
O=C(Nc1cccnc1)c1ccc(COc2ccccc2Br)o1	?	17%[38.3 µM]	?	21µM*	16µM*
Cc1ccc(NC(=O)c2ccc(N3CCOCC3)c([N+](=O)[O-])c2)cc1S(=O)(=O)N1CCOCC1	-10%	0%	?	1%	21µM*
COc1cc(CNCCCSc2nnnn2C)cc(Br)c1OC	nt	1%	nt	nt	nt
Cc1ccc(C)c(N2CCN(S(=O)(=O)c3cc(C(=O)Nc4ccccc4C(F)(F)F)ccc3F)CC2)c1	nt	-1%	nt	nt	nt
COc1ccc(Cn2ccc3nc(C)c(C(=O)NCc4cccc(OC)c4)cc3c2=O)cc1	nt	0%	i	nt	i
CCOc1cc(/C=N/NC(=O)c2cccc([N+](=O)[O-])c2)ccc1OS(=O)(=O)c1ccccc1	15%	4%	13µM*	19%	?
COC(=O)C1=C(C)N(CCc2ccccc2)C(=O)C1(NS(=O)(=O)c1ccc(NC(C)=O)cc1)C(F)(F)F (configuration not stated)	3.3µM*	10%[38.3 µM]	i	15µM*	i
O=C(Nc1nccs1)c1cc2c(s1)-c1ccccc1OC2	16µM*	4%	i	9.2µM*	?
